Screens (PubChem)
PINK1 modulator: changes PINK1 expression | PINK1 immunofluorescence, high-content cytometry, 24 h | Potency, µM (series often up to 76.6 µM), for inactives: at the top dose activation (PINK1 increase), most hits filed as activators | 410,000 compounds, 0.2% hits | AID 624263; active means well fitted activation curve with a large enough effect; inconclusive means small, poorly fitted or top-dose-only effect; cell line not stated here; further: % of control where 0% means no effect; nearly all actives have a fitted effect of over 65% in size
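Compound titrations (5 concentrations, 24 h) on a stable cell line; DMSO and CCCP controls. Endpoint: fixed-cell PINK1 immunofluorescence with mitochondrial, cell and nuclear markers, scanned by microplate cytometer.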
KB-V1 cytotox: KB-V1 MDR subline cytotoxicity | KB-V1 MDR cells viability, CellTiter-Glo, 72 h | 400,000 compounds, 3.4% hits | Potency, µM (highest dose often 46.1 µM), actives largely listed as cytotoxic; further: on the % scale 0 is the no-effect control and ±100 the full control effect; nearly all actives have a fitted effect of over 60% in size
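KB-V1 MDR subline cells in DMEM (phenol-red free, 10% FBS) exposed to compounds in qHTS concentration series for 72 h at 37 degrees C. Viability read by CellTiter-Glo luminescence; concentration-effect curves fitted after normalization and correction.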
ALOX12 inh: ALOX12 (human) lipoxygenase inhibition; purified 12hLO, xylenol orange hydroperoxide absorbance; 580,000 compounds, 1.1% hits; Potency, µM (doses to about 108 µM), inactives show at the top dose activity change, negative = inhibition, usual class: inhibitors; P18054; further: on the % scale 0 is the no-effect control and ±100 the full control effect
Target sequence (P18054 whole entry, looked up): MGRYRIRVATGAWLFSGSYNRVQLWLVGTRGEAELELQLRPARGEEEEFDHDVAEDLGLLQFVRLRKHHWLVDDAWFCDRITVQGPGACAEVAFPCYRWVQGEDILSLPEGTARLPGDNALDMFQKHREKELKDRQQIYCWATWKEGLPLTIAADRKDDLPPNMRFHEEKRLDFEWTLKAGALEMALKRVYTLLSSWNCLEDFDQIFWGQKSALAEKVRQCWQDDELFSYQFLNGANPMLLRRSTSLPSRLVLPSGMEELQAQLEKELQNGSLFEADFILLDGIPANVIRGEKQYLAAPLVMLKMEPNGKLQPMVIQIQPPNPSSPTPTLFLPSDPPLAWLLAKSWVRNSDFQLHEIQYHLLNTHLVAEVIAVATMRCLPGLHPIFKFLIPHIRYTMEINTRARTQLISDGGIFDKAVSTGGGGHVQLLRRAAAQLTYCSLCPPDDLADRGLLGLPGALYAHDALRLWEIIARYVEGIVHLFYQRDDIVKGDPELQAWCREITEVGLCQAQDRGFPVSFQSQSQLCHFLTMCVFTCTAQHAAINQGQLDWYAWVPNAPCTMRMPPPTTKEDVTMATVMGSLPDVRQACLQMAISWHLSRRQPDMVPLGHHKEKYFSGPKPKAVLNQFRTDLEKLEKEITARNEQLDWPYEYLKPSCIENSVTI
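Purified human 12hLO (150 nM final) in 25 mM Hepes, 0.01% Triton X-100, pH 7.0 was preincubated 15 min at room temperature with compound. Then 40 uM arachidonic acid was added, 30 min. Hydroperoxide was read by Fe-XO absorbance ratio 573/405 nm.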
KB-3-1 tox: KB-3-1 parental cell cytotoxicity; AID 1347075; 400,000 compounds, 1.4% hits; KB-3-1 viability, CellTiter-Glo ATP luminescence, 72 h; Potency, µM (doses to about 46.1 µM), hits mostly cytotoxic; further: on the % scale 0 is the no-effect control and ±100 the full control effect; nearly all actives have a fitted effect of over 60% in size
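KB-3-1 parental drug-naive adenocarcinoma cells in DMEM/10% FBS, incubated 72 h at 37 C with pin-transferred compounds across a concentration series. Viability by CellTiter-Glo luminescence; concentration-response curves fitted after normalization.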
SW480 rereplic: DNA re-replication induction in SW480 cells; 340,000 compounds, 1.8% hits; Potency, µM (series often up to 46.1 µM), for inactives: at the highest dose re-replication activation, usual class: activators; SW480 DNA re-replication, Hoechst DNA content imaging, 48 h; further: % of control where 0% means no effect; nearly all actives have a fitted effect of over 55% in size
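Treated cells incubate 48 hr (37 C, 5% CO2), are stained 40 min with Hoechst, and nuclear fluorescence is enumerated; a rise in nuclei with high DNA signal marks re-replication.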
MCF10A rerep: DNA re-replication induction in MCF 10a cells; MCF 10A DNA re-replication, Hoechst nuclear intensity, 48 h; Potency, µM (top dose mostly 46.1 µM), without a hit: at the top dose activity, positive = re-replication, most hits filed as activators; 350,000 compounds, 2.9% hits; further: % of control where 0% means no effect; nearly all actives have a fitted effect of over 50% in size
* = called active by the depositor; i = inactive; ? = inconclusive; / = not tested or not shown; [ ] = another dose, or the depositor's remark. An excerpt weighted towards active compounds, which were near 5.8% of everything screened. Unless noted, the call rests on the fitted dose curve; in most records, active means well fitted curve in the direction sought with a large enough effect; inconclusive means small, poorly fitted or top-dose-only effect, or another doubt; inactive means no such curve, though single readings can be large; an effect the other way counts as inactive or inconclusive. Potency means the concentration at half of the fitted maximal effect.

SMILES | PINK1 modulator | KB-V1 cytotox | ALOX12 inh | KB-3-1 tox | SW480 rereplic | MCF10A rerep
COC(=O)c1c(NC(=O)CC2Nc3ccccc3NC2=O)sc(C)c1C (stereo unspecified) | ? | ? | 11.2% | i | 3.9% | 10.3µM*
COc1cccc(C(=O)COC(=O)C(CC(=O)c2ccccc2)Nc2ccc(F)cc2)c1 (stereo unspecified) | / | / | -23.4% | / | / | /
CCOC(=O)[C@H]1[C@H]2COc3ccc(OC)cc3[C@@H]2N2C(=O)c3cc(OC)ccc3NC(=O)[C@@]12C | 2.2% | ? | -24.1% | i | 6.51µM* | -4.8%
Cc1ccc(S(=O)(=O)CC(=O)Nc2ccc(S(=O)(=O)Nc3ccccn3)cc2)cc1 | 3.4% | i | ? | i | -50.1% | 1.46µM*
Cn1c(CN2CCN(c3ccccc3NC(=O)Nc3ccccc3)CC2)nc2ccccc21 | / | / | -28.3% | / | / | /
COc1cc(C(=O)Nc2nc(C)c(Cc3ccc4c(c3)OCO4)s2)cc(OC)c1OC | 4.6% | 1.46µM* | ? | i | 5.8µM* | 2.59µM*
CCCc1c(-c2ccccc2OC)ncn1CCc1ccccc1OC | / | / | -9.8% | / | / | /
CCCCC[C@H](O)/C=C/C1C(=O)C=C[C@H]1C/C=C\CCCC(=O)OC (stereo partly specified) | -2.2% | i | ? | i | 23.2%[9.22 µM] | 18.4µM*
Cc1ccc(S(=O)(=O)N2CCCN(c3nc4cc(C)ccc4cc3C#N)CC2)cc1 | ? | ? | 4.9% | i | -3.0% | ?
CC(C)(C)N=Cc1c(O)ccc2oc3c(c12)CCCC3 | -2.2% | i | -28.7% | i | 3.7% | 13.6%
COc1ccc(N2C[C@H](Cc3ccccc3)[C@@H](CC(=O)Nc3ccccc3)C2=O)cc1 | 1.3% | i | -1.3% | i | / | /
COC(=O)C/C(O)=C(/N=Nc1cccc(C(F)(F)F)c1)C(=O)OC | -2.7% | i | -20.1% | i | ? | 5.8µM*
CC(C)(C)N(NC(=O)Nc1ccc(F)cc1)C(=O)c1ccccc1 | -0.1% | i | -22.9% | i | -4.6% | 7.9%
COc1ccc(C2c3sc(=O)[nH]c3SC3C4CCC(C4)C23)cc1OC (stereo unspecified) | 6.5% | i | -35.0% | i | 9.7% | ?
Cn1c2ccccc2c(=O)c2ccc(Cl)cc21 | 0.4% | 13µM* | 0.2% | ? | / | /
CC1=Nc2cc(C(=O)NCCCN3CCN(C)CC3)ccc2Sc2ccc(C)cc21 | 12.9% | i | -2.2% | i | 6.4% | ?
CCC(CNC(=O)c1nn(-c2ccccc2)c(=O)c2ccccc12)c1ccccc1 (stereo unspecified) | / | / | -10.2% | / | / | /
COc1ccc(C)cc1S(=O)(=O)N1CCN(C/C=C/c2ccccc2)CC1 | -1.0% | 18.4µM* | 101.9% | i | -2.6% | 0.3%
CC(=O)C(N=Nc1ccccc1)(Sc1nnc(-c2ccccc2)n1-c1ccccc1)C(=O)Nc1ccccc1 (stereo unspecified) | 3.1% | i | -3.9% | i | 4.9% | 5.9%
Oc1cccc2c(N=Cc3ccc(F)c(F)c3)cccc12 | / | / | 22.4µM* | / | / | /
Cn1cnnc1CC1CCN(C(=O)CCc2nc3ccccc3[nH]c2=O)CC1 | / | / | 47.8% | / | / | /
O=c1[nH]nc(SCCS(=O)(=O)c2ccc(F)cc2)n1-c1ccc2c(c1)OCCO2 | 3.2% | i | 94.3% | i | ? | ?
CNC(=O)NC(=O)C(C)N(C)Cc1cccc(C#N)c1 (stereo unspecified) | / | / | 50.2% | / | / | /
O=C(Nc1ncc(S(=O)(=O)c2ccc([N+](=O)[O-])cc2)s1)c1cccnc1 | 2.2% | i | 0.0% | i | ? | ?
Cc1cccc(OCc2nnc(SCC(=O)c3cccs3)n2C)c1C | 1.5%[38.3 µM] | 16.4µM* | -6.5% | i | 2.8% | 2.4%
SMILES | PINK1 modulator | KB-V1 cytotox | ALOX12 inh | KB-3-1 tox | SW480 rereplic | MCF10A rerep
O=C(c1ccc2c(c1)C(=O)N(CCCO)C2=O)c1ccc2c(c1)C(=O)N(CCCO)C2=O | 6.3% | i | 14.2% | i | -2.5% | -2.5%
COC(=O)c1ccc2c(c1)C(C)(C)C(/C=C/c1ccccc1O)=[N+]2C | -5.3%[38.3 µM] | ? | ? | 4.47µM* | 5.62µM* | 7.08µM*
O=C(CCCN1C(=O)/C(=C\c2cccc(Br)c2)SC1=S)Nc1cccnc1 | 0.7% | i | -16.0% | i | 25.8% | 8.2µM*
Cc1nc2cc(NC(=O)c3ccc(C(C)(C)C)cc3)ccc2o1 | / | / | 47.7% | / | / | /
O=C(Nc1ccccc1)OCCOc1ccc(Br)cc1 | 6.3% | i | 2.9% | i | 22.4% | 18.4µM*
CCOc1ccc(S(=O)(=O)N2CCc3cc(OC)c(OC)cc3C2)cc1 | 1.4% | 2.31µM* | 0.7% | i | -689.3% | -46.0%
COc1ccc(Nc2nc(Nc3ccc(OC)cc3)nc(-n3[nH]c(=O)c(C)c3C)n2)cc1 | 3.8% | 1.16µM* | -24.6% | i | 13.4% | ?
NC(=O)C1C(c2ccccc2)=C1c1ccccc1 | -0.5%[38.3 µM] | 20.6µM* | 0.0% | i | 3.3% | -0.9%
O=C(O)c1ccccc1C(=O)/C=C/c1ccc(Cl)cc1 | / | / | 18.4% | / | / | /
CCN1C(=O)S/C(=C/c2ccc(Sc3nc4ccccc4[nH]3)o2)C1=O | ? | ? | -18.6% | i | 1.46µM* | ?
CC(C)n1ncc2c(C(=O)NCc3ccccc3F)c3c(nc21)CCC3 | / | / | -34.9% | / | / | /
Cc1oc(-c2ccccc2F)nc1CN1CCC(C(=O)NCc2ccco2)CC1 | 0.3% | i | -8.4% | i | 8.5% | 14.3%
CC(C)(C)CC(C)(C)NCC(O)COc1ccc2c(c1)CCC2 (stereo unspecified) | 6.2% | ? | -10.8% | 20.6µM* | ? | ?
O=C(c1ccc(-c2ccc(Cl)cc2Cl)o1)N1CCOCC1 | 0.5% | ? | -0.6% | i | -26.8% | 4.3%
Cc1cc(C)c(-n2[nH]nnc2=S)c(C)c1 | 0.5% | i | 11.2µM* | i | 2.8% | -0.1%
O=C(C(=Cc1ccc(F)cc1)C(=O)c1ccccc1)c1ccccc1 | -1.4% | 20.6µM* | -1.2% | 18.4µM* | / | /
COc1ccccc1C1CC(=O)Nc2cc(C)c(C)cc21 (stereo unspecified) | 3.3% | 9.2µM* | -11.8% | 16.4µM* | 20.6µM* | 15.4%
COc1cccc(OCCCn2cc(/C=C3/C(=N)N4C=C(C)SC4=NC3=O)c3ccccc32)c1 | 10.1% | i | ? | i | 6.7% | 8.2µM*
CC(C)Cn1c(-c2ccc(Br)cc2)c[nH]c1=S | -0.9% | i | 35.5µM* | i | -0.7% | 11.8%
